# Experimental data from PubChem BioAssay.
# Active and inactive are the calls of the source.
# System: XIP peptide (Xip251-270) binding
# Experiment: small-molecule binders of XIP peptide, primary screen, biochemical, small-molecule microarray, fluorescence 635/667 nm, 0.1 µg/mL protein (AID 1182)
# Conditions: fluorescent protein binding, 635 nm, higher = more signal, called active from +8 up or from −8 down
row,SMILES,composite z-score
1,[N-]=[N+]=NCc1ccccc1[C@@H]1OC(c2ccc(OCCCO)cc2)=N[C@]1(Cc1ccccc1N=[N+]=[N-])C(=O)O,1.21 (inactive)
2,C=CCOC(=O)[C@H]1[C@@H]2C(=O)O[C@@H](c3ccccc3)[C@@H](c3ccccc3)N2[C@@H](c2ccc(OCCOC(=O)[C@H]3C[C@H]4C(=O)N[C@@H](CC(C)C)C(=O)N4[C@H]3c3ccc(O)cc3)cc2)[C@]12C(=O)Nc1ccccc12,0.386 (inactive)
3,COc1ccc([Si](C)(C)[C@H]2[C@H](CC(=O)N3Cc4ccccc4C[C@H]3CO)O[C@@]3(C(=O)N(c4ccccc4)c4ccccc43)[C@@H]2C)cc1,0.065 (inactive)
4,N#Cc1ccc(-c2cccc(=O)o2)cc1,0.37 (inactive)
5,COCCOC(=O)N1C(=O)[C@@]2(c3ccccc31)[C@H](C(=O)N1CCN(c3ncccn3)CC1)[C@H]1C(=O)O[C@H](c3ccccc3)[C@H](c3ccccc3)N1[C@@H]2c1ccccc1OCCO,0.044 (inactive)
6,NC(=O)NCC#Cc1ccc2c(c1)[C@]1(C(=O)N2)[C@H](c2ccc(OCCO)cc2)N2[C@H](c3ccccc3)[C@H](c3ccccc3)OC(=O)[C@H]2[C@@H]1C(=O)O,0.348 (inactive)
7,COC(=O)[C@@]1(Cc2ccc(OC)cc2)[C@H]2c3cc(C(=O)N(C)C)[nH]c3C[C@H]2CN1C(=O)c1ccccc1,0.0849 (inactive)

# System: XIP peptide (Xip251-270)
# Experiment: small-molecule binders of XIP peptide, primary screen, biochemical, small-molecule microarray, fluorescence 635/667 nm, 0.5 µg/mL protein (AID 1183)
# Conditions: small-molecule microarray binding, fluorescence 635 nm; higher = more signal
row,SMILES,composite z-score
1,COc1cc(OC)c(C(O)C2C=CC3C(=O)N(c4ccccc4)C(=O)C3N2Nc2ccc(C(C)C)cc2)cc1Br (configuration not stated),0.785
2,CC(C)c1nc2cc(Br)ccc2c(=O)o1,0.355
3,CN1C(=O)[C@@H]2[C@@H](CC(COc3ccccc3)=C3[C@@H](CCc4ccccc4)OB(O)C[C@@H]32)C1=O,0.774
4,O=C(NCCN1CCOCC1)[C@@H]1c2ccccc2C(=O)N(Cc2ccc(OC(F)(F)F)cc2)[C@H]1c1ccc(CO)cc1,-0.103
5,CN(C)c1ccc(C(O)C2C=CC3C(=O)N(Cc4ccccc4)C(=O)C3N2n2cnnc2)cc1 (configuration not stated),-0.23
6,CC(C)C(O)C1C=CC2C(=O)NC(=O)C2N1Nc1ccccn1 (configuration not stated),0.943
7,COc1ccc([Si](C)(C)[C@@H]2[C@@H](CC(=O)N3Cc4ccccc4C[C@H]3CO)O[C@]3(C(=O)N(Cc4ccc(N5CCOC5=O)cc4)c4ccccc43)[C@H]2C)cc1,0.83
8,COCCOC(=O)N1C(=O)[C@@]2(c3cc(C#CCC(C(=O)OC)C(=O)OC)ccc31)[C@H](C(=O)Nc1nc3ccccc3s1)[C@H]1C(=O)O[C@H](c3ccccc3)[C@H](c3ccccc3)N1[C@@H]2c1ccc(O)cc1,0.599
9,COc1cc(CO)cc(I)c1O[C@H]1C=C(C(=O)NCCO)C[C@@H](NC2CCCCCC2)[C@@H]1O,0.649
10,O=C(NC1CC1)[C@@H]1c2ccccc2C(=O)N(Cc2ccc(OC(F)(F)F)cc2)[C@H]1c1ccc(CO)cc1,0.0303
11,CCOC(=O)C1=CC[C@@H](c2ccc(OC)cc2)N(S(=O)(=O)c2ccc(C)cc2)[C@H]1CC,0.463
12,CC1CC/C=C\[C@H]2OC34C=CCN(C(C)(C)C)C(=O)[C@H]3N(CCCO)C(=O)[C@@H]4C2C(=O)O1 (some centres not stated),0.774
13,C=C(C)[C@@H]1CC=C(C(O)C2C=CC3C(=O)N(c4ccccc4)C(=O)C3N2Nc2ccc([N+](=O)[O-])cc2)CC1 (some centres not stated),-0.0122
14,C=CCOC(=O)[C@@H]1[C@H]2C(=O)O[C@H](c3ccccc3)[C@H](c3ccccc3)N2[C@H](c2ccc(OCCOC(=O)[C@H]3C[C@H]4C(=O)NCC(=O)N4[C@H]3c3cccc(OCCO)c3)cc2)[C@@]12C(=O)Nc1ccc(I)cc12,0.794
15,COC(=O)[C@H](Cc1ccccc1)N1CC2=CCCC=C[C@@H]2[C@H]1[C@H](O)Cc1ccccc1,-0.221
16,CC(=O)OCC1C2CC[C@H]3C(OCc4ccc(F)cc4C(F)(F)F)OC[C@]4(C)[C@H]3C2=C(CN4C(=O)OC(C)(C)C)[C@H](C)C1COC(C)=O (some centres not stated),0.653
17,CC(=O)c1ccc(C(O)C2C=CC3C(=O)N(c4ccccc4)C(=O)C3N2Nc2ccc(C(C)C)cc2)cc1 (configuration not stated),0.525
18,CC(C)NC(=O)[C@@]1(C)c2ccccc2C(=O)N(Cc2ccccc2)[C@H]1c1ccc(CO)cc1,0.875
19,CCCCC(O)C1C=CC2C(=O)N(c3ccccc3)C(=O)C2N1Nc1ccc([N+](=O)[O-])cc1 (configuration not stated),0.598
20,Cc1ccc(S[C@]2(C(=O)NC3CC3)CC(=O)N(C(C)C)[C@@H]2c2ccc(CO)cc2I)cc1,0.682
